Source: PubChem BioAssay (EPA / NIEHS)
A structure can be active in one record and inactive in another. Active and inactive are the calls of the source. Rule for the calls: active = hit-call score of the fitted dose curve at least 0.9, where 1 is the maximum; inactive = score below 0.9.

read-out: matrix metalloproteinase-3 (MMP3), MMP3 (gene 4314); test: LTEA_HepaRG_MMP3: Life Technologies and Expression Analysis (LTEA) Assay for matrix metalloproteinase-3 (MMP3) using HepaRG (AID 2283519); conditions: mRNA level, 48 h; actives raise or lower the signal
Experimental: LTEA_HepaRG is a cell based, multiplexed-readout assay that uses HepaRG, a human liver cell line, with measurements taken at 48 hours after chemical dosing on a 96-well plate.LTEA_HepaRG_MMP3 is one of 102 assay component(s) measured in the LTEA HepaRG cell culture assay. It is a marker of Fibrosis.Data from the assay component LTEA_HepaRG_MMP3 was analyzed into 1 endpoint. This assay endpoint, LTEA_HepaRG_MMP3, was analyzed with bidirectional fitting relative to DMSO as the negative control and baseline of activity. Using a type of inducible reporter, measures of mRNA induction for gain or loss-of-signal activity can be used to understand regulation of transcription factor activity. To generalize the intended target to other relatable targets, this assay endpoint is annotated to the protease intended target family, where the subfamily is matrix metalloproteinase.
A total of 1060 chemcials from the ToxCast library were tested in eight-point concentration-response experiments. Cell culture and cytotoxicity assays were conducted at Thermo Fisher Scientific's Custom Services facility (Madison, WI). A single lot of human HepaRG cells (Thermo Fisher Scientific, Frederick, MD) was used for the cell culture experiments. 96-well format collagen type I coated plates of human HepaRG cells were prepared using established methods. Briefly, cryopreserved HepaRG cells were thawed, plated at a density of approximately 100,000 cells/well in HepaRG Thaw, Plate, and General Purpose media (HPRG770, Thermo Fisher Scientific), and incubated for 48 hours. 0.5% DMSO was selected as vehicle control to balance the requisite need of DMSO in HepaRG cultures to maintain differentiation (for example, baseline metabolism, proportions of hepatocytes vs. cholangiocytes), while enabling further hepatic receptor pathway activation (for example, PXR and CAR) in response to chemical exposure. 48 hours after plating, the culture medium was replaced with HepaRG Serum-Free Incudtion Media. Cells were exposed to each test chemical in duplicate and maintained in CO2 incubators for another 48 hours. Chemical plates were thawed to room temperature and 200x concentrations of treatment groups were prepared. 8-point conentration-reponse curves were made with the highest exposure at 100 uM, followed by half-log dilutions, all in 0.5% DMSO. Each test plate contained variouse controls, induction positive controls (1mM phenobarbital), cytotoxicity positive controls ([…] aflatoxin B1), vehicle controls (0.5% DMSO), and total lysis controls (0.5% DMSO). Cell morphology images were taken using an Essen IncuCyte FLR automated microscope, with six 96-well plates imaged in about 24 minutes. Images were captured and exported and JPEG files. Spent culture media was transfered to black-well plates for the LDH assay, and remaining media was sorted at -80 C for later use. Cells were treated with RLT buffer and frozen until shipped for gene expression analysis. Total RNA was isolated from the cell suspension in 75 uL of Buffer RLT (Qiagen, Germantown, MD 20874) by Quintiles/Expression Analysis (Durham, NC) using a custom isolation procedure. Total RNA from each plate well was transferred to a preamplification plate. Fluidigm's 96.96 Dynamic ArrayTM (Fluidigm, Amsterdam, the Netherlands) technology was used for gene expression analyses by quantitative reverse transcription polymerase chain reaction (qRT-PCR, performed by Quintiles/Expression Analysis, Durham, NC)89. Standard TaqManTM Assays (Applied Biosystems/ThermoFisher Scientific, Foster City, CA) were used to assess the expression of 93 genes selected based on their selectivity and sensitivity to important hepatic receptors known to be modulated by environmental chemicals; importance in human hepatocyte functionality; and hepatotoxicity. […]

Compound	outcome	AC50
OC(c1ccc(Cl)cc1)(c1cncnc1)c1ccccc1Cl (stereo not given)	inactive	
CCCN(CCC)c1c([N+](=O)[O-])cc(S(N)(=O)=O)cc1[N+](=O)[O-]	inactive	83.6 µM (active)
N#CC(CCc1ccc(Cl)cc1)(Cn1cncn1)c1ccccc1 (stereo not given)		86 µM (active)
O=C(O)COc1nc(Cl)c(Cl)cc1Cl	inactive	
CCc1nn(C)c(C(=O)NCc2ccc(C(C)(C)C)cc2)c1Cl	inactive	
COC(=O)C=C(C)OP(=O)(OC)OC	inactive	
CC1COC(Cn2cncn2)(c2ccc(Oc3ccc(Cl)cc3)cc2Cl)O1 (stereo not given)		31.7 µM (active)
CN(C)C(=S)SSC(=S)N(C)C	inactive	
Oc1ccccc1-c1ccccc1	inactive	
C=CCC1=C(C)[C@@H](OC(=O)[C@@H]2[C@@H](C=C(C)C)C2(C)C)CC1=O	inactive	
CCOC(=O)C(Cl)Cc1cc(-n2nc(C)n(C(F)F)c2=O)c(F)cc1Cl (stereo not given)	inactive	
CC1=C(C(=O)Nc2ccccc2)SCCO1	inactive	
C=CCC1=C(C)C(OC(=O)C2C(C=C(C)C)C2(C)C)CC1=O (stereo not given)	inactive	
O=C(O)c1nc(Cl)ccc1Cl	inactive	
CCCCNC(=O)n1c(NC(=O)OC)nc2ccccc21	inactive	
COc1ccc(C(c2ccc(OC)cc2)C(Cl)(Cl)Cl)cc1	inactive	
N#Cc1nn(-c2c(Cl)cc(C(F)(F)F)cc2Cl)c(N)c1S(=O)C(F)(F)F (stereo not given)		50.2 µM (active)
CC(Oc1ccc(Cl)cc1Cl)C(=O)O (stereo not given)	inactive	
CCCCC(CC)COC(=O)c1ccccc1C(=O)OCC(CC)CCCC (stereo not given)	inactive	
CNC(=O)ON=CC(C)(C)SC	inactive	

Compound	outcome	AC50
Fc1ccc(Oc2ccnc3cc(Cl)cc(Cl)c23)cc1	inactive	
CON(C)C(=O)Nc1ccc(Cl)c(Cl)c1	inactive	
CC(C)C1(C)N=C(c2nc3ccccc3cc2C(=O)O)NC1=O (stereo not given)	inactive	
CCON=C(CC)C1=C(O)CC(c2c(C)cc(C)cc2C)CC1=O (stereo not given)	inactive	
CC(C)(C)c1ccc(CSc2cnn(C(C)(C)C)c(=O)c2Cl)cc1	inactive	
CCOc1cc(Oc2ccc(C(F)(F)F)cc2Cl)ccc1[N+](=O)[O-]	inactive	
O=C(Nc1ccccc1)Nc1ccnc(Cl)c1	inactive	
COP(=S)(OC)Oc1nc(Cl)c(Cl)cc1Cl	inactive	
CCCCOC(=O)c1ccccc1C(=O)OCCCC	inactive	
CCCC1COC(Cn2cncn2)(c2ccc(Cl)cc2Cl)O1 (stereo not given)		89.4 µM (active)
Cc1c(F)c(F)c(COC(=O)C2C(/C=C(\Cl)C(F)(F)F)C2(C)C)c(F)c1F (stereo not given)	inactive	
CCCCNC(=O)OCC#CI	inactive	
N#Cc1cc(Br)c(O)c(Br)c1		2.69 µM (active)
CC(C)Oc1cc(-n2nc(C(C)(C)C)oc2=O)c(Cl)cc1Cl	inactive	
COC(=O)c1ccccc1C(=O)OC	inactive	
C#CCOS(=O)OC1CCCCC1Oc1ccc(C(C)(C)C)cc1 (stereo not given)	inactive	
COP(N)(=O)SC (stereo not given)	inactive	
CS/C(C)=N/OC(=O)N(C)SN(C)C(=O)O/N=C(\C)SC	inactive	
Cc1ccc(-c2c(Cl)nc(C#N)n2S(=O)(=O)N(C)C)cc1	inactive	
